This passage reports residual activity results from ChEMBL document CHEMBL2218924, “A broad activity screen in support of a chemogenomic map for kinase signalling research and drug discovery” (Biochem J, 2013).

Experiment [1] addresses T1, Mitogen-activated protein kinase 12 (Homo sapiens) (UniProt P53778).
T1 sequence (whole entry): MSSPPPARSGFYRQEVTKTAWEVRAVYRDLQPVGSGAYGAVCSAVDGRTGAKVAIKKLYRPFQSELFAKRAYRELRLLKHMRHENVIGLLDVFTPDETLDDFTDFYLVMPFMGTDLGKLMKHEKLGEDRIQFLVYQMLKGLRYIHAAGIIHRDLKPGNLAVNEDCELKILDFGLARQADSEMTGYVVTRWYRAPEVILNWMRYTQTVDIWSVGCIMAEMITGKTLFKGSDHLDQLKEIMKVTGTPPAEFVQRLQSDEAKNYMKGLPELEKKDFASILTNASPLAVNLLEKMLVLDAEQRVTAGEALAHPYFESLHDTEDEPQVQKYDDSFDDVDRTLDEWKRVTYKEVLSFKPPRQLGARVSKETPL
The note with it: at 1 µM.

Experiment [2] deals with T1, Mitogen-activated protein kinase 12 (Homo sapiens). As to conditions: at 10 µM.
In experiment [3] the target is Mitogen-activated protein kinase 14 (Homo sapiens) (UniProt Q16539). The note with it: at 1 µM.
For experiment [4] the target is unchanged. The note with it: at 10 µM.
The target of experiment [5] is Mitogen-activated protein kinase 11 (Homo sapiens) (UniProt Q15759). The note with it: at 10 µM.
Experiment [6] addresses T2, Tyrosine-protein kinase receptor TYRO3 (Homo sapiens) (UniProt Q06418).
T2 sequence (whole entry): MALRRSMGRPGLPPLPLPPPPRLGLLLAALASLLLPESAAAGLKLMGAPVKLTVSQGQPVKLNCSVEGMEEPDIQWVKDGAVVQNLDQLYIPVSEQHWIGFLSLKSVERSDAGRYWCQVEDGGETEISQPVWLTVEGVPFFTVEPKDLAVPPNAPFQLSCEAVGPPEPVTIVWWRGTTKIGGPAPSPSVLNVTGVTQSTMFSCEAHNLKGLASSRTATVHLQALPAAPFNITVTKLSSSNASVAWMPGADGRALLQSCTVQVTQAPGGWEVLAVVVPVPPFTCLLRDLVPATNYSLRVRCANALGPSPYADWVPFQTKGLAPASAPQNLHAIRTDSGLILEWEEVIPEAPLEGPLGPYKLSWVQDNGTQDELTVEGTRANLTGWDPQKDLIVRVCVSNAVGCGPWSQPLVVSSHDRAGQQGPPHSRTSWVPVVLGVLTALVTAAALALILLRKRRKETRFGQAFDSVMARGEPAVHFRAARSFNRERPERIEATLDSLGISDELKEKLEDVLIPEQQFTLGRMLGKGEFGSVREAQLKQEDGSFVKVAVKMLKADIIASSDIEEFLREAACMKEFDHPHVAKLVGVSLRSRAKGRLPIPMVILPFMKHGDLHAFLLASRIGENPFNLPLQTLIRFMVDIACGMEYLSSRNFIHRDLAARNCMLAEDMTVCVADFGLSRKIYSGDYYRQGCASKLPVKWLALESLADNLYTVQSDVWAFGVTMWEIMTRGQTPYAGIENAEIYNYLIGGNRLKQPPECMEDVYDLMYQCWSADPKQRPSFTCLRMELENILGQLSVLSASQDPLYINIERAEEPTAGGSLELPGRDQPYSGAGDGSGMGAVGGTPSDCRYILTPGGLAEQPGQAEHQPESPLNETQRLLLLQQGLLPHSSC
As to conditions: at 1 µM.

Experiment [7] concerns the target T2, Tyrosine-protein kinase receptor TYRO3 (Homo sapiens). As to conditions: at 10 µM.
The target of experiment [8] is Ribosomal protein S6 kinase alpha-1 (Homo sapiens) (UniProt Q15418). The note with it: at 1 µM.
Experiment [9] deals with Ribosomal protein S6 kinase alpha-3 (Homo sapiens) (UniProt P51812). As to conditions: at 1 µM.
Experiment [10] shares this target. As to conditions: at 10 µM.
Experiment [11] has as its target Ribosomal protein S6 kinase alpha-2 (Homo sapiens) (UniProt Q15349). As to conditions: at 1 µM.
The target is the same in experiment [12]. As to conditions: at 10 µM.
The target of experiment [13] is Ribosomal protein S6 kinase alpha-6 (Homo sapiens) (UniProt Q9UK32). The note with it: at 1 µM.
For experiment [14] the target is unchanged. The note with it: at 10 µM.
The target in experiment [15] is Mitogen-activated protein kinase 11 (Homo sapiens) (UniProt Q15759). As to conditions: at 1 µM.
In experiment [16] the target is T3, Mitogen-activated protein kinase 13 (Homo sapiens) (UniProt O15264).
T3 sequence (whole entry): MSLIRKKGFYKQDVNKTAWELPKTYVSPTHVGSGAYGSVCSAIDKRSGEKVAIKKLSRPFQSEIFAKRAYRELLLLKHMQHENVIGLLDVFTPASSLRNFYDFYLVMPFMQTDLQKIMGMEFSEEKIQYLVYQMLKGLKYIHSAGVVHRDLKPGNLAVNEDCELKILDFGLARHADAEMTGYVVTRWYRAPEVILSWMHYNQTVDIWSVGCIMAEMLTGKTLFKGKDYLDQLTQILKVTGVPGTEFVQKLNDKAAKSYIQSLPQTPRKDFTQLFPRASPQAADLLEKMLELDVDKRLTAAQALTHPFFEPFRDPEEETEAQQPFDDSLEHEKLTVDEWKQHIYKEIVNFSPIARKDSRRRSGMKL
As to conditions: at 1 µM.

In experiment [17] the target is Ribosomal protein S6 kinase alpha-1 (Homo sapiens) (UniProt Q15418). As to conditions: at 10 µM.
Experiment [18] addresses T4, Serine/threonine-protein kinase Sgk1 (Homo sapiens) (UniProt O00141).
T4 sequence (whole entry): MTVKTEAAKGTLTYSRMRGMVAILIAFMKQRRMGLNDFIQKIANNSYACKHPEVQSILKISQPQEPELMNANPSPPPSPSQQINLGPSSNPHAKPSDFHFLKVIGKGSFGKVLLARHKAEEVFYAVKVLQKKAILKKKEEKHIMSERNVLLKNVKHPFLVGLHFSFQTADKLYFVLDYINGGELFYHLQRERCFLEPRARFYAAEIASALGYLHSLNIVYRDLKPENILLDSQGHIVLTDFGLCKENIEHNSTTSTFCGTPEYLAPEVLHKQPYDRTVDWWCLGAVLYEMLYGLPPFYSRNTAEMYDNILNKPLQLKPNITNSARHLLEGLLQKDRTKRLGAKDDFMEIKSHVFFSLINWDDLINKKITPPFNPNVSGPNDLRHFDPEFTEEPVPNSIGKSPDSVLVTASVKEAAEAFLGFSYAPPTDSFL
As to conditions: at 10 µM.

Experiment [19] has as its target T4, Serine/threonine-protein kinase Sgk1 (Homo sapiens). As to conditions: at 1 µM.
In experiment [20] the target is T3, Mitogen-activated protein kinase 13 (Homo sapiens). The note with it: at 10 µM.

Mitogen-activated protein kinase 11 (Homo sapiens), sequence (Q15759 whole entry): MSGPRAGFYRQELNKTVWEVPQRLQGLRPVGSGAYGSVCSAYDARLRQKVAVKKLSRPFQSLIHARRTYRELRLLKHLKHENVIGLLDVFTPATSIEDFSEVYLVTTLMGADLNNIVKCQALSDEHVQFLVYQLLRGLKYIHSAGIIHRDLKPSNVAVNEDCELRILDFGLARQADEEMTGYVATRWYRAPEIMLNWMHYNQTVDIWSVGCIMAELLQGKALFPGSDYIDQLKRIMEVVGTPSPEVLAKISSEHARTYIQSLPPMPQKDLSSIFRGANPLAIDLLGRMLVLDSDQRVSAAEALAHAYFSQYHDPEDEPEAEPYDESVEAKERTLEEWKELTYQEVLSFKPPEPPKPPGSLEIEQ
Ribosomal protein S6 kinase alpha-1 (Homo sapiens), sequence (Q15418 whole entry): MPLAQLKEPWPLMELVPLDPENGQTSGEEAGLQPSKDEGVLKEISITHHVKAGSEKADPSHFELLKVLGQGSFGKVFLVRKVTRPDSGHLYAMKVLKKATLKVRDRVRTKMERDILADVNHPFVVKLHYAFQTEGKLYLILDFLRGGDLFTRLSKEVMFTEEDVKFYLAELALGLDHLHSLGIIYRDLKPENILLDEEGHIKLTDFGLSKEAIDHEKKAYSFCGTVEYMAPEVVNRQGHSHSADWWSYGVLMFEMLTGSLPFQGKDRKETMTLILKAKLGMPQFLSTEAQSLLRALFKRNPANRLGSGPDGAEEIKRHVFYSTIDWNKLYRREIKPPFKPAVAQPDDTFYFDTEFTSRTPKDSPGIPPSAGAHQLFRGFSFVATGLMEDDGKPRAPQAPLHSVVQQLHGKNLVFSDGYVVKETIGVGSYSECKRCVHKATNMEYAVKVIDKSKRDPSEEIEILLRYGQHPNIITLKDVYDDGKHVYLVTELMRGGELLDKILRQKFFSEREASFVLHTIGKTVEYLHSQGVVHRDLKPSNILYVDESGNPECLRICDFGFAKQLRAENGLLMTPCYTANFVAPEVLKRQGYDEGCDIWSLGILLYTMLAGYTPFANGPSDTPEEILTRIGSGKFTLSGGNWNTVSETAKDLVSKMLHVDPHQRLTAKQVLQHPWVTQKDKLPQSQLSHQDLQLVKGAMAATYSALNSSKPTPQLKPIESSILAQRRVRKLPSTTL
Ribosomal protein S6 kinase alpha-2 (Homo sapiens), sequence (Q15349 whole entry): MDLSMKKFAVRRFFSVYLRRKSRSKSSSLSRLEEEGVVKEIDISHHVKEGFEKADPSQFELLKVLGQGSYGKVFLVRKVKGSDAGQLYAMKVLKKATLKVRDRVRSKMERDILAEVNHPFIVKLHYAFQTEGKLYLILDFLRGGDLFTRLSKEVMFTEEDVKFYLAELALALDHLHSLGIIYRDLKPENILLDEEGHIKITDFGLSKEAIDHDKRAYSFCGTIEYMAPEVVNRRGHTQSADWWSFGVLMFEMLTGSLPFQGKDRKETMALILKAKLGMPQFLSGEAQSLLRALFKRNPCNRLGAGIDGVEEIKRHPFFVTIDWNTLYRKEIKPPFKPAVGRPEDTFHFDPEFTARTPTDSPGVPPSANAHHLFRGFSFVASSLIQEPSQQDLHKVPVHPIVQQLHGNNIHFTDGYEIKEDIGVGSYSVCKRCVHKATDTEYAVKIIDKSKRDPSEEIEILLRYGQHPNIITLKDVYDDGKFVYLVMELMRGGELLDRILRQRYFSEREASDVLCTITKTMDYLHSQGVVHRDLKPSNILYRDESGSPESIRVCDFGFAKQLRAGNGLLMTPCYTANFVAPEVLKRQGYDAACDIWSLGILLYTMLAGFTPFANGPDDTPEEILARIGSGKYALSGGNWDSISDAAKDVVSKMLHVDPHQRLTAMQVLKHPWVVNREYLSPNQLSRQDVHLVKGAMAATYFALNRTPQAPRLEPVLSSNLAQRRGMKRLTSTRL
Mitogen-activated protein kinase 14 (Homo sapiens), sequence (Q16539 whole entry): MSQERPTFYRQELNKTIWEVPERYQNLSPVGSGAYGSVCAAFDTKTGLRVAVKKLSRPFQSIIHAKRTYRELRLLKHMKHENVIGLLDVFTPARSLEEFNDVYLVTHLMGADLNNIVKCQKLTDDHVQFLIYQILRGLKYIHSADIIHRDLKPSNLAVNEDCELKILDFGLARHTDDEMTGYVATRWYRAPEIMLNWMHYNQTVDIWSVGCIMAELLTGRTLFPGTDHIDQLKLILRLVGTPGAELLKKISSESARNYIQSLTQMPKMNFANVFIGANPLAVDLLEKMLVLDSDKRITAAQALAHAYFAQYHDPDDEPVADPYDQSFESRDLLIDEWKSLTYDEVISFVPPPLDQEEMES
Ribosomal protein S6 kinase alpha-6 (Homo sapiens), sequence (Q9UK32 whole entry): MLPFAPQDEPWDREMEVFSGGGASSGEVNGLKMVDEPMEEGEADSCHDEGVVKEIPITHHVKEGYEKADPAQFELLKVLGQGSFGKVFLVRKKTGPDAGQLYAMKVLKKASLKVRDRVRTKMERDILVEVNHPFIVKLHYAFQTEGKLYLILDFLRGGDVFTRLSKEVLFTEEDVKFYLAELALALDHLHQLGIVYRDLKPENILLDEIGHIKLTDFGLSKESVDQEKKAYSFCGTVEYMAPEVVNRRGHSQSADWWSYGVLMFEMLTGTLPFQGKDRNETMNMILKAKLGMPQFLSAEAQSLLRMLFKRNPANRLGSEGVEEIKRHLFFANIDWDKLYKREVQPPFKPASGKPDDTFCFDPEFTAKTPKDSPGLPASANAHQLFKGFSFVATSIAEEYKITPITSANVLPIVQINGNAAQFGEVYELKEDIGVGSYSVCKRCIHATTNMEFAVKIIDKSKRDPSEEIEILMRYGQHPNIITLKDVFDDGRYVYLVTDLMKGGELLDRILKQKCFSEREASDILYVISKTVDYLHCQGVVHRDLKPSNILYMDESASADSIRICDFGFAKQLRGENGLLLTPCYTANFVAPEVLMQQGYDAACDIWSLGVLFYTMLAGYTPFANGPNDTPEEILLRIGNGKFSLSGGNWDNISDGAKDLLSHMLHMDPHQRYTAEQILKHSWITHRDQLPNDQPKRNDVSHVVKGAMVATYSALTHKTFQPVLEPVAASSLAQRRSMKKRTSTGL
Ribosomal protein S6 kinase alpha-3 (Homo sapiens), sequence (P51812 whole entry): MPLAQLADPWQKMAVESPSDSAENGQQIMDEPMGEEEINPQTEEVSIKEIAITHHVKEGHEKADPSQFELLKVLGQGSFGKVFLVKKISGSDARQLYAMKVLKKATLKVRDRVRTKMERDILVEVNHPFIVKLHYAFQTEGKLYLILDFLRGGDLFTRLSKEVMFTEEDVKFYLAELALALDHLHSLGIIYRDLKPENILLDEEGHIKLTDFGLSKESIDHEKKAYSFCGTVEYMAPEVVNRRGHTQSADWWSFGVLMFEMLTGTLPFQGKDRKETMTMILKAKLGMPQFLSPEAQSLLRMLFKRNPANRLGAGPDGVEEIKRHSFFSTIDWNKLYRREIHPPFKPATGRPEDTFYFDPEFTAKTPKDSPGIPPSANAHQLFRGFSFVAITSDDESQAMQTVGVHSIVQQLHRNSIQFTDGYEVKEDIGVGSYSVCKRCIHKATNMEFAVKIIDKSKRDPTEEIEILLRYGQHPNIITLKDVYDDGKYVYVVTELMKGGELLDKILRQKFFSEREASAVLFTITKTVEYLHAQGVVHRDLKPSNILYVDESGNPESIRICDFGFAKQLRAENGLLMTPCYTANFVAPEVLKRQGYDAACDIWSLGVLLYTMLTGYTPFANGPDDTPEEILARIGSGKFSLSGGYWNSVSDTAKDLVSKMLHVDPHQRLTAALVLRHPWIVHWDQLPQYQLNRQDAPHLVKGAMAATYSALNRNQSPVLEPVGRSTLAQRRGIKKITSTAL

As for `C[C@@H](N)[C@H]1CC[C@H](C(=O)Nc2ccncc2)CC1`, the residual activity in experiment [1] and in [2] was 111% in each case.
`COc1cc2nccc(Oc3ccc(NC(=O)Nc4cc(C)on4)c(Cl)c3)c2cc1OC`: the figures for the residual activity in experiment [3], in [4] and in experiment [5] were 23%, 5% and 5%, respectively.
`CC(C)(C)c1cc(C=C(C#N)C#N)cc(Br)c1O`: the residual activity in experiment [6] is 112%; in [7], 104%; in experiment [8], 111%; in experiment [9], 100%; in [10] it was 78%; in experiment [11] it was 106%. Further, the residual activity turned out to be 82% in experiment [12]; 98% in experiment [13]; 106% in experiment [14]; 107% in [3]; 112% in experiment [4]; 110% in experiment [15]. The residual activity in experiment [5] worked out at 101%; in [1], 107%; in [2] it was 110%; in experiment [16] it was 101%.
For `CCOc1cc2ncnc(Nc3cccc(Br)c3)c2cc1OCC`, the figures for the residual activity in experiment [1] and in experiment [2] were 103% and 98%, respectively.
As to `COc1ccc2c(c[n+](C)c3c4cc5c(cc4ccc23)OCO5)c1OC`, the residual activity in [6] worked out at 89%; in [7], 79%; in experiment [17] it was 92%; in experiment [10], 91%; in experiment [12], 93%; in [2], 94%. In addition, the residual activity in experiment [18] was determined as 85%.
In the case of `Cn1cnc2cc3c(Nc4cccc(Br)c4)ncnc3cc21`, the residual activity in experiment [1] was determined as 104%; in experiment [2] it was 89%.
On the same counts, the results for `CC(=O)O/N=C1\C(=C2\C(=O)Nc3cc(Br)ccc32)Nc2ccccc21` are 94% and 92%.
Take `O=C1NC(=O)c2c1c1c3ccccc3[nH]c1c1[nH]c3cc(Br)ccc3c21`: the residual activity in experiment [1] was 96%; in [2], 88%.
As for `O=C1NC(=O)c2c1c1c3ccccc3n3c1c1c2c2ccccc2n1C1CCC3O1`, the residual activity turned out to be 13% in experiment [8]; 7% in experiment [17]; 11% in experiment [9]; 3% in experiment [10]; 8% in experiment [11]; 8% in [12]. The residual activity was 9% in experiment [13], 17% in [14], 53% in experiment [19] and 43% in [18].
Regarding `COc1cc2c(cc1OC)-c1n[nH]c(Nc3cccc(F)c3)c1C2`, the residual activity in [1] is 100%.
Turning to `CN[C@@H]1C[C@H]2O[C@@](C)([C@@H]1OC)n1c3ccccc3c3c4c(c5c6ccccc6n2c5c31)C(=O)NC4`, the residual activity in experiment [3] stood at 81%; in experiment [4], 79%; in experiment [15], 97%; in experiment [5], 89%.
As for `CO[C@H]1[C@@H](OC)C[C@H](C)[C@@H](OC)C2=CC(=O)C=C(NC(=O)/C(C)=C/C=C/[C@H](OC)[C@@H](OC(N)=O)/C(C)=C/[C@@H]1C)C2=O`, the residual activity in [3] turned out to be 95%; in experiment [4] it was 106%; in experiment [1], 110%; in experiment [2], 99%.
Regarding `COC(=O)[C@@]1(O)C[C@H]2O[C@]1(C)n1c3ccccc3c3c4c(c5c6ccccc6n2c5c31)C(=O)NC4`, the residual activity in experiment [6] came out at 6%; in experiment [7], 2%; in experiment [8], 1%; in [17], 2%; in experiment [9], 1%; in [10] it was 1%. Besides, the residual activity in [11] is 0%; in experiment [12], 1%; in experiment [13] it was -2%; in experiment [14], 3%; in [3] it was 92%; in experiment [4], 67%. Moreover, the residual activity in [15] was determined as 77%; in [5], 29%; in experiment [1] it was 23%; in [2], 2%; in experiment [16], 58%; in [20] it was 10%. For the same compound, the results for the residual activity in [19] and in [18] were 4% and 1%, respectively.
As to `O=C1NC(=O)/C(=C\c2ccc3nccnc3c2)S1`, the residual activity in [1] was determined as 100%; in experiment [2], 61%.
Turning to `O=C1Nc2ccccc2/C1=C1/Nc2ccccc2/C1=N\OCCC(O)CO` (stereo unspecified), the residual activity in experiment [1] was 95%.
Turning to `c1ccc(-c2n[nH]cc2-c2ccnc3ccccc23)nc1`, the residual activity in experiment [1] is 101%.
In the case of `O=c1cc(N2CCNCC2)oc2c(-c3ccccc3)cccc12`, the residual activity is 92% in [1] and 105% in experiment [2].
